# Assay results from PubChem BioAssay.
# Activity calls are given as the source filed them.
# Experiments:
# [1] = binders of probe aFSTL3 on microarray, primary screen, stem cell growth factor project, biochemical, small-molecule microarray, fluorescence 635/667 (AID 1064); settings: higher = more signal;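 also: measures binding of the biotinylated anti-FSTL3 antibody to printed compounds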
# [2] = binders from COS7 lysate, DM2A8 probe, primary screen, torsin A project, cell lysate, small-molecule microarray, fluorescence 635/667 (AID 1065); settings: higher = more signal, COS7 lysate expressing mutant human TOR1A
# [3] = binders of probe aFGF2 on microarray, primary screen, stem cell growth factor project, biochemical, small-molecule microarray, fluorescence 635/667 (AID 1067); settings: higher = more signal;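 also: measures binding of biotinylated aFGF2 protein to printed compounds on slides; z-score merges feature fluorescence and signal-to-noise across triplicate slides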
# [4] = binders of probe aFGF10 on microarray, primary screen, stem cell growth factor project, biochemical, small-molecule microarray, fluorescence 635/667 (AID 1071); settings: higher = more signal;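 also: score merges 667 nm spot intensity and signal to noise from triplicate slides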
# [5] = target: Neurogenic locus notch homolog protein 2 (Homo sapiens) (UniProt Q04721); test: Notch2 binders on small-molecule microarrays, primary screen, biochemical, small-molecule microarray, 635 nm fluorescence, stem cell growth factors (AID 1073); settings: Notch2 binding, higher = more signal
# [6] = target: Pro-neuregulin-1, membrane-bound isoform (Homo sapiens) (UniProt Q02297); test: NRG1 binders on small-molecule microarrays, primary screen, psychiatric disease protein project, biochemical, small-molecule microarray, fluorescence 635/667 (AID 1075); settings: NRG1 binding, 635 nm fluorescence, higher = more signal;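 also: score combines 667 nm spot fluorescence with signal to noise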
# [7] = system: Neuregulin-1 EGF-like domain; test: binders of neuregulin-1 EGF-like domain, primary screen, biochemical, small-molecule microarray, 635 nm fluorescence (AID 1081); settings: small-molecule microarray binding, higher = more signal;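 also: binding of the protein to compounds printed on small-molecule microarray slides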
# [8] = FRG1 promoter luciferase signal modulators, primary screen, FRG1 inhibition for FSHD, cell-based, C2C12 myotubes, firefly/Renilla luciferase, luminescence (AID 1084); settings: higher = more signal, called active from +8 up or from −8 down
# [9] = binders of probe aFST on microarray, primary screen, stem cell growth factor project, biochemical, small-molecule microarray, fluorescence 635/667 (AID 1086); settings: higher = more signal;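 also: score merges 667 nm fluorescence with signal-to-noise of each printed compound spot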
# [10] = binders of probe aHhip on microarray, primary screen, stem cell growth factor project, biochemical, small-molecule microarray, fluorescence 635/667 (AID 1087); settings: higher = more signal;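 also: score merges spot fluorescence at 667nm with spot signal to noise ratio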
# [11] = system: PRMT1 (protein arginine N-methyltransferase 1); test: PRMT1 binders on small-molecule microarrays, primary screen, biochemical, small-molecule microarray, 635 nm fluorescence (AID 1088); settings: small-molecule microarray binding, higher = more signal;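 also: binding of Prmt1 protein to compounds spotted on small-molecule microarray slides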
# [12] = yeast growth modulation, basal conditions, primary screen, YJM789 clinical isolate, OD600, 24 h (AID 1089);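 also: growth of clinical yeast isolate S. cerevisiae YJM 789 seeded 1000 cells per well; test concentration not given here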; settings: S. cerevisiae YJM789 growth, higher = more signal, called active from +8 up or from −8 down
# [13] = fission yeast growth modulation, primary screen, strain 972, OD600, 24 h, no modulator (AID 1090);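 also: basal condition with compound alone and no growth modifier present; test concentration not given here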; settings: S. pombe 972 growth, higher = more signal, called active from +8 up or from −8 down
# [14] = S. cerevisiae growth modulation with rapamycin, primary screen, strain BY4716, OD600, 96 h (AID 1091); settings: higher = more signal, called active from +8 up or from −8 down; also: test concentration not given here
# [15] = target: Torsin-1A-interacting protein 2 (Homo sapiens) (UniProt Q8NFQ8); test: LULL1 binders on small-molecule microarray, primary screen, cell lysate, human LULL1 lysate, 635/667 nm fluorescence (AID 1092); settings: hLULL1 lysate binding, 635 nm fluorescence, higher = more signal;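 also: probe is lysate of COS7 cells overexpressing human LULL1; score merges per-feature 667 nm fluorescence with signal-to-noise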
# [16] = E. coli growth modulation, two-sided OD650, primary screen, E. coli filamentation project, strain DRC41, 24 h (AID 1093); settings: OD650, 24 h, higher = more signal, called active from +8 up or from −8 down;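 also: MC1000 strain lacking acrAB efflux and sulA so SOS filamentation is blocked; test concentration not given here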
# [17] = small-molecule microarray binders of probe aLefty2, primary screen, biochemical, biotinylated probe, 635/667 nm fluorescence (AID 1094); settings: higher = more signal;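 also: score merges spot fluorescence near 667 nm with spot signal-to-noise ratio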
# [18] = system: Noggin (protein binding on small-molecule microarray); test: Noggin binders on small-molecule microarray, primary screen, biochemical, 635/667 nm fluorescence (AID 1095); settings: 635 nm fluorescence, higher = more signal;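 also: score merges 667 nm feature fluorescence with signal to noise over triplicate slides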
# [19] = target: Neurogenic locus notch homolog protein 3 (Homo sapiens) (UniProt Q9UM47); test: NOTCH3 binders on small-molecule microarray, primary screen, biochemical, 635/667 nm fluorescence (AID 1096); settings: NOTCH3 binding, 635 nm fluorescence, higher = more signal
# [20] = small-molecule microarray binders of probe aEGFR, primary screen, biochemical, biotinylated probe, 635/667 nm fluorescence (AID 1097); settings: higher = more signal;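 also: probe is a biotinylated anti-EGFR antibody binding compounds printed on slides; score combines fluorescence near 667 nm and signal to noise of each spot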
# Chain of Torsin-1A-interacting protein 2 (Homo sapiens) (Q8NFQ8 whole entry, looked up): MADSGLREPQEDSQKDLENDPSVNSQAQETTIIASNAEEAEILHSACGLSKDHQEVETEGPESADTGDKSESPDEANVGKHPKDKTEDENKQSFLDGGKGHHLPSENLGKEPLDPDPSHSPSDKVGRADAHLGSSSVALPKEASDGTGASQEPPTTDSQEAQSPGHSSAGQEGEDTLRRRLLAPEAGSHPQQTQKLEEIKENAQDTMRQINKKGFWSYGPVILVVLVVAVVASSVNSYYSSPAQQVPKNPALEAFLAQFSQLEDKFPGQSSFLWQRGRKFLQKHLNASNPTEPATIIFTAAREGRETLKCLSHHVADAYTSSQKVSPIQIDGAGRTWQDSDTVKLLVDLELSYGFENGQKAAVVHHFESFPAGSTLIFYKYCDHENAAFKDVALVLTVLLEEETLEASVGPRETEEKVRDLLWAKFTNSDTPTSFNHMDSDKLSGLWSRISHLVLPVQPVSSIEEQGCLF
# Chain of Neurogenic locus notch homolog protein 2 (Homo sapiens) (Q04721 whole entry, looked up, canonical isoform): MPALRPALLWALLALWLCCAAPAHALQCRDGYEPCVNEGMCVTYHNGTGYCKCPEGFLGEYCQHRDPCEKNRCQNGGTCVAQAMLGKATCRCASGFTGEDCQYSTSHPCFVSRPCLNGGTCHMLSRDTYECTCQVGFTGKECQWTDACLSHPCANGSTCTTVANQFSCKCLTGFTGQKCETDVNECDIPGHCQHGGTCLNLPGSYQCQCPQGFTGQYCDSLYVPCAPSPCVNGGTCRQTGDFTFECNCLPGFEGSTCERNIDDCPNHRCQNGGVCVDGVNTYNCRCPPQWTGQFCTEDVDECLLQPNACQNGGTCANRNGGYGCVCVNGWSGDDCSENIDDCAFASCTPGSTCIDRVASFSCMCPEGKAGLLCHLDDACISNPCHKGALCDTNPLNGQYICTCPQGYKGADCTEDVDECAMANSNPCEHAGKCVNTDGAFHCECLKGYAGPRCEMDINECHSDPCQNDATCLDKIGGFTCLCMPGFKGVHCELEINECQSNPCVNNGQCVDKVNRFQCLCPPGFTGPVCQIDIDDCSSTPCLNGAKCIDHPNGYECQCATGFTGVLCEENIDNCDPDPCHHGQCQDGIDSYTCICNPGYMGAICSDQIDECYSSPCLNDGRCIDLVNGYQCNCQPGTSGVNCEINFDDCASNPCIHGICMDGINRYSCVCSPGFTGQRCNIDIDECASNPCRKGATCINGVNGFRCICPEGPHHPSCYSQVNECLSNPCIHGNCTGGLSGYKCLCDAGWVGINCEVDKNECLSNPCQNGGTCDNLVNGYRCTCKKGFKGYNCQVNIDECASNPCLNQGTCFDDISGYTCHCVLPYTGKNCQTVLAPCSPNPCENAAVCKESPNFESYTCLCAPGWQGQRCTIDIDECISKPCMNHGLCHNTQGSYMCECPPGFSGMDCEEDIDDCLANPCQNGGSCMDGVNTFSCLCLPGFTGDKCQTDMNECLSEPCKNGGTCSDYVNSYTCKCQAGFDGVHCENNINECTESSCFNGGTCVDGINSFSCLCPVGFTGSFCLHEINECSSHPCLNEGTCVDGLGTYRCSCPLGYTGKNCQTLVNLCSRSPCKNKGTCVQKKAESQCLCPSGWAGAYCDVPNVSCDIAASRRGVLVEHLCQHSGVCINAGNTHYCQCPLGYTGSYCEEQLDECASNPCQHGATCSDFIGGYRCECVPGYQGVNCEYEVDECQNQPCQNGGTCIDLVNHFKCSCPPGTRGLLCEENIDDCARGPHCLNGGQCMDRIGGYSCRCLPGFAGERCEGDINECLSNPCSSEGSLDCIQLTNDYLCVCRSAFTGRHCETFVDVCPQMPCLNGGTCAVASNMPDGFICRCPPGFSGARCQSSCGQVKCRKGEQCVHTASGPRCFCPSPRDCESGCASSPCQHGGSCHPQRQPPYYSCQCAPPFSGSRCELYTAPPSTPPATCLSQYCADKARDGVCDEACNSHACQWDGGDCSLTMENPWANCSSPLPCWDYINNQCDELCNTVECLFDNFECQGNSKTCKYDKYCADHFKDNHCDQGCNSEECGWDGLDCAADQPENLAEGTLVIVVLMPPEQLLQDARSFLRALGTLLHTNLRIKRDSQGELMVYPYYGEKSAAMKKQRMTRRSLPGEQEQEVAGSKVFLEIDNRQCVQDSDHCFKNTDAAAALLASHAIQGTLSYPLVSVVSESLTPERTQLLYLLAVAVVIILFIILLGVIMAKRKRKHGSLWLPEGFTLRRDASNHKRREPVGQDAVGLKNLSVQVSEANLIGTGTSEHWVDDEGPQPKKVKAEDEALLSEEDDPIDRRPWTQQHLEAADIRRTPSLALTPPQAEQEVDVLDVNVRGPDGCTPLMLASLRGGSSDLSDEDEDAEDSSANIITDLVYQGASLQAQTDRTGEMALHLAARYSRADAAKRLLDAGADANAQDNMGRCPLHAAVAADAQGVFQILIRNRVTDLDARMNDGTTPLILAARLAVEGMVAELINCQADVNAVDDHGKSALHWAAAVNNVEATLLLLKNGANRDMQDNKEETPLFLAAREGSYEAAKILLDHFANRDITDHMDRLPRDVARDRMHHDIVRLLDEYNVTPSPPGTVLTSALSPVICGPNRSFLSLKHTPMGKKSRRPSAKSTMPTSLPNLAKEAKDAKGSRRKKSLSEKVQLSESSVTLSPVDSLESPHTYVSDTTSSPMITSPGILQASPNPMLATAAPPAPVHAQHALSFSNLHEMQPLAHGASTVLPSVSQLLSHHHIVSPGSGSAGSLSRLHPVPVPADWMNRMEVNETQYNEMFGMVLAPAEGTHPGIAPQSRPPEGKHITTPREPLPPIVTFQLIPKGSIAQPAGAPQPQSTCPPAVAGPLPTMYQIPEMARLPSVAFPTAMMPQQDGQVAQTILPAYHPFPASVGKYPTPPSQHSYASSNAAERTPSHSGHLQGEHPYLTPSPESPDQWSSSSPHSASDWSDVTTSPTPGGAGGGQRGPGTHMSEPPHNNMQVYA
# Chain of Pro-neuregulin-1, membrane-bound isoform (Homo sapiens) (Q02297 whole entry, looked up, the tested form may be a part, canonical isoform): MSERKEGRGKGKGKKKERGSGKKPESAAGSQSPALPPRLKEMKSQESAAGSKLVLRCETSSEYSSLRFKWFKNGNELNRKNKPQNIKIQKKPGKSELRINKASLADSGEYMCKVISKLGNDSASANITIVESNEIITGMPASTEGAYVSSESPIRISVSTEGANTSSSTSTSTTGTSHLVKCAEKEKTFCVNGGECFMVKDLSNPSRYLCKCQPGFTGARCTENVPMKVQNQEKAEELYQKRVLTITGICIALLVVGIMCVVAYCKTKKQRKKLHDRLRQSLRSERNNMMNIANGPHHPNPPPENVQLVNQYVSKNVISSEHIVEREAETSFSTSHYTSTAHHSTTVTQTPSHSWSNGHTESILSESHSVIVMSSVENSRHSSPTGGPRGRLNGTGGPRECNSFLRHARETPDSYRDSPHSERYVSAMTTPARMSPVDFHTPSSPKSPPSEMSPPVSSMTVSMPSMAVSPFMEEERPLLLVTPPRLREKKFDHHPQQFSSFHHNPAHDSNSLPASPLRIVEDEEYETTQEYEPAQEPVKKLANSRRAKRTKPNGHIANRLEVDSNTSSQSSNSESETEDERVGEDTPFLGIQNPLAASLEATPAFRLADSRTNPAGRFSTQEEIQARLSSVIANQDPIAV
SMILES,composite z-score [1],composite z-score [2],composite z-score [3],composite z-score [4],composite z-score [5],composite z-score [6],composite z-score [7],z-score [8],composite z-score [9],composite z-score [10],composite z-score [11],z-score [12],z-score [13],z-score [14],composite z-score [15],z-score [16],composite z-score [17],composite z-score [18],composite z-score [19],composite z-score [20]
COCCOC(=O)N1C(=O)[C@@]2(c3cc(C#Cc4ccc(OC)cc4)ccc31)[C@H](c1ccc(O)cc1)N1[C@H](c3ccccc3)[C@H](c3ccccc3)OC(=O)[C@H]1[C@@H]2C(N)=O,-0.513,0.258,-0.031,0.602,1.35,1.17,1.26,0.497 (inactive),0.674,0.291,1.55,0.0655 (inactive),-0.118 (inactive),-0.0092 (inactive),2.93,0.04 (inactive),-0.145,0.977,1.1,0.0026
CCN1C(=O)[C@H]2[C@H]3[C@H](O)C=CC(=O)[C@@H]3CC[C@H]2C1=O,-0.456,0.236,-0.0744,0.393,0.602,-0.132,0.226,0.669 (inactive),0.243,0.312,-0.777,0.0131 (inactive),-0.373 (inactive),-0.624 (inactive),0.0819,0.255 (inactive),-0.0961,0.701,0.705,-0.094
C=CC[C@@H]1C=C[C@H](ON=C2c3cc(OC)ccc3O[C@H](c3cccc(OC)c3)[C@H]2O)[C@@H](CO)O1,-0.342,0.0359,-0.1,0.415,0.144,0.0499,-0.199,-0.577 (inactive),0.127,-0.0994,-0.524,-0.39 (inactive),-0.851 (inactive),-1.42 (inactive),0.813,0.686 (inactive),-0.233,-0.0543,0.0033,-0.133
CC1CC/C=C\[C@H]2OC34C=CCN(Cn5nnc6ccccc65)C(=O)[C@H]3N(CCO)C(=O)[C@@H]4C2C(=O)O1 (stereo not given in full),0.398,1.96,-0.0778,-0.181,-1.29,1.52,1.43,-0.203 (inactive),-0.655,-0.0324,0.754,-1.71 (inactive),-1.64 (inactive),-1.99 (inactive),3.32,2.92 (inactive),-0.0819,-1.08,-0.695,-0.424
CO[C@H]([C@@H](C)[C@H](OC)c1ccccc1)[C@H](C)[C@@H](OC)[C@H](C)C(C)=O,-0.426,-0.292,-0.0785,-0.154,-0.448,-0.383,-0.944,0.425 (inactive),0.0432,2.49,-0.694,0.474 (inactive),-0.0357 (inactive),-0.175 (inactive),-0.391,0.243 (inactive),-0.0159,-0.233,-0.177,-0.0996
COC(=O)[C@@H]1CCCN1C(=O)[C@@H](C)CO,-0.527,0.431,-0.137,0.467,0.693,0.346,1.03,1.66 (inactive),0.162,0.154,0.177,-1.12 (inactive),-0.988 (inactive),0.258 (inactive),0.93,-0.197 (inactive),-0.152,0.415,0.753,0.0055
CN1C(=O)[C@@]2(CCC(=O)OC(C)(C)C)N=C(c3ccc(OCCCO)cc3)O[C@H]2c2ccccc21,-0.195,0.756,-0.0948,0.124,0.244,0.859,1.13,-0.105 (inactive),0.183,-0.186,1.54,-1.08 (inactive),-2.19 (inactive),0.0793 (inactive),2.82,1.43 (inactive),0.0112,0.747,0.736,-0.168
COc1ccc(OC[C@H]2Cc3c(-c4ccccc4)nc4c(c3CO2)CN(CCOc2ccccc2)CC4)cc1,-0.133,0.228,-0.172,0.79,1.16,0.679,1.11,0.114 (inactive),0.491,-0.0618,1.53,-0.721 (inactive),-2.44 (inactive),-0.42 (inactive),1.32,0.258 (inactive),0.0534,0.476,1.1,0.03
COc1ccc(O[C@H]2C=C[C@@H](c3ccccc3)O[C@@H]2COC(=O)CCC(C)=NO[C@H](C)c2cn([C@@H]3COC[C@H]3O)nn2)cc1,-0.672,0.518,-0.125,0.323,0.483,0.489,0.586,1.39 (inactive),0.0701,-0.411,1.53,-0.88 (inactive),-0.757 (inactive),-0.56 (inactive),0.146,0.508 (inactive),-0.181,0.525,0.942,-0.148
CCOc1ccc(N2C(=O)/C(=C/C=C/c3ccccc3OC)S(=O)(=O)C2c2cccc([N+](=O)[O-])c2)cc1 (stereo not given),-0.0317,0.232,-0.0906,0.281,0.344,0.903,-0.142,-1.75 (inactive),0.323,-0.515,-0.167,-3.8 (inactive),-3.13 (inactive),0.648 (inactive),0.236,0.841 (inactive),-0.0342,0.39,0.638,-0.103
